Bioassay records deposited in PubChem BioAssay by National Center for Advancing Translational Sciences (NCATS).
Hits are enriched below; roughly 2.7% of the tested compounds scored in any of these assays.
Nrf2 ARE act – qHTS of Nrf2 Activators; Potency, µM (series often up to 46.1 µM), usual class: activators; AREc32 ARE-luciferase reporter (MCF7-derived line), luminescence, 24 h; 410,000 compounds, 0.31% hits; AID 624171, 2012; note: nearly all actives have a fitted effect of over 65% in size
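For detection, Steady-Glo was added and plates sat 30 min at RT; before that, AREc32_Fluc cells grown overnight in OPTI-MEM/5% FBS had been treated with 23 nL compound for 24 hr at 37 deg C.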
LDHA inh – qHTS assay for inhibitors of human lactate dehydrogenase | L-lactate dehydrogenase A chain (Homo sapiens), P00338 | purified LDHA, NADH/diaphorase-resazurin fluorescence; active compounds read low | activity change, % (values are at about 110 or 230 µM) | 480,000 compounds, 0.15% hits | AID 1347041, 2019; in the data active = activity change below about -30%; inconclusive = mostly about -25% to -30%
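Enzyme activity of human lactate dehydrogenase 5 (2 nM; 0.06 mM NADH, 0.2 mM pyruvate, 5 min, RT) is measured via a resazurin/diaphorase fluorescence readout of residual NADH.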
12-LOX inh – Primary qHTS assay for inhibitors of human arachidonate 12S-lipoxygenase (ALOX12): Round 2; Polyunsaturated fatty acid lipoxygenase ALOX12 (Homo sapiens), P18054; purified 12hLO, xylenol orange hydroperoxide absorbance; Potency, µM (doses to about 108 µM), most hits filed as inhibitors; 580,000 compounds, 1.1% hits; AID 1671190, 2021
Target sequence (P18054 whole entry, looked up): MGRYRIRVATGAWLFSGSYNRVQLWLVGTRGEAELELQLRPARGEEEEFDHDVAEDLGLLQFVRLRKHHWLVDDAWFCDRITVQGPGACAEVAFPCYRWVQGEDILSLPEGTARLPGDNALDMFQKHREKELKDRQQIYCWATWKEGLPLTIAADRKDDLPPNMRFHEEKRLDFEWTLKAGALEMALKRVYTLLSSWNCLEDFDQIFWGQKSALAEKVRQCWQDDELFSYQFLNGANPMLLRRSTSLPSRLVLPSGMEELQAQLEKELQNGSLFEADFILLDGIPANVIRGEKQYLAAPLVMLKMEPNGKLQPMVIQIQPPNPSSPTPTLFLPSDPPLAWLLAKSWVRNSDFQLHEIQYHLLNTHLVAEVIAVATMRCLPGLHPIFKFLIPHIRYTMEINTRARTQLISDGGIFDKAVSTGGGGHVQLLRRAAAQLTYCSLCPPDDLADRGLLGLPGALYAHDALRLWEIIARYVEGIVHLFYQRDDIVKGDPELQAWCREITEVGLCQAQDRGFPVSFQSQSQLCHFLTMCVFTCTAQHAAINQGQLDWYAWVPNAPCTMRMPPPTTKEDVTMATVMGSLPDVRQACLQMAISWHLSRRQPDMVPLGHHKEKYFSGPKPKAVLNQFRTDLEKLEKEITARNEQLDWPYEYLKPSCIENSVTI
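Hydroperoxide product was detected by ferrous iron/xylenol orange as the 573 to 405 nm absorbance ratio. Arachidonic acid at 40 uM (final) was turned over for 30 min at room temperature by 150 nM human 12hLO, pH 7.0 Hepes buffer, after 15 min compound preincubation.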
mIDH1 inhibitor – qHTS for Inhibitors of mutant isocitrate dehydrogenase 1 (IDH1): qHTS; Isocitrate dehydrogenase [NADP] cytoplasmic (Homo sapiens), O75874; IDH1-R132H enzyme, NADPH consumption, diaphorase/resazurin fluorescence; Potency, µM (highest dose often 76.6 µM), hits mostly inhibitors; 390,000 compounds, 0.093% hits; AID 602179, 2012; note: nearly all actives have a fitted effect of over 65% in size
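IDH1-R132H (0.5 ug/mL dispensed) in pH 7.5 Tris buffer was preincubated 30 min with compound, then given a substrate mix of 0.016 mM NADPH and 2 mM alpha-KG for 80 min at room temperature; remaining NADPH was read by diaphorase/resazurin fluorescence.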
Nrf2 inh – Nrf2 qHTS screen for inhibitors; A549 ARE-Fluc reporter, luciferase luminescence, 18-24 h; Potency, µM (highest dose often 46 µM), actives largely listed as inhibitors; 360,000 compounds, 2.1% hits; AID 504444, 2011; note: nearly all actives have a fitted effect of over 60% in size
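In this cell-based qHTS, ARE-driven firefly luciferase in A549 cells reports Nrf2 activity; the luminescent signal after BugLite lysis is the measured value, with a prior CellTiter-Fluor read for cell health.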
A549 viability – Nrf2 qHTS screen for inhibitors: counterscreen for cytotoxicity. A549 ARE-Fluc cells, CellTiter-Fluor viability, 18-24 h. Potency, µM (titrated, usually from 46 µM), most hits filed as inhibitors. 390,000 compounds, 0.16% hits. AID 504648, 2011
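Cytotoxicity counterscreen: CellTiter-Fluor fluorescence was measured in A549 ARE_Fluc cells after 18-24 h of compound exposure in a concentration series. The subsequent BugLite luminescent read reports ARE-luciferase activity.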
Each line names hits and unclear results; the compound was inactive in the other large screens; ! = not active in a repeat. Unless noted, calls come from the whole dose curve; as a rule, active = well fitted curve in the direction sought with a large enough effect; inconclusive = small, poorly fitted or top-dose-only effect, or another doubt; inactive = no such curve, though single readings can be large; an effect the other way counts as inactive or inconclusive.

Clc1cccc(OCCN2CCCC2)c1	none
CCN1CCN(CCOCCOc2ccccc2)CC1	LDHA inh -30, 12-LOX inh inconclusive
S=c1[nH]nc(-c2ccncc2)n1/N=C/C=C/c1ccco1	Nrf2 ARE act inconclusive, 12-LOX inh inconclusive
Cc1nc(SCC(=O)c2cc3ccccc3oc2=O)c(C#N)c(-c2ccccc2)c1C(=O)Nc1ccccc1	Nrf2 inh 23.1µM
COc1ccc(-n2nc(C3CCN(C(=O)c4ccccc4)CC3)[nH]c2=O)cc1	none (no result: Nrf2 ARE act, LDHA inh, mIDH1 inhibitor, Nrf2 inh, A549 viability)
COc1cccc(CNC(=O)c2ccc(-c3nc(CS(=O)(=O)c4ccccc4)c(C)o3)cc2)c1	Nrf2 inh 23.1µM
Cc1ccc(CSc2nc3c(cc2C#N)C(=O)CC(C)(C)C3)cc1	12-LOX inh inconclusive (no result: Nrf2 ARE act, mIDH1 inhibitor, Nrf2 inh, A549 viability)
COC(=O)c1ccc(C2c3c(-c4ccc(Br)cc4)n[nH]c3C(=O)N2c2ccc(Cl)cc2)cc1 (stereo not drawn)	Nrf2 inh inconclusive
NC(=O)NC(=O)CCN1CCOC(c2ccc(Br)cc2)C1 (stereo not drawn)	12-LOX inh inconclusive (no result: Nrf2 ARE act, mIDH1 inhibitor, Nrf2 inh, A549 viability)
CN(C)c1ccc(C(=O)N/N=C/c2cc(Br)cc(Br)c2O)cc1	Nrf2 inh 13µM
CCC1(N2CCN(S(=O)(=O)c3ccc4c(c3)CCCC4)CC2)CCN(C(=O)C(C)C)C1 (stereo not drawn)	12-LOX inh 22.4µM (no result: Nrf2 ARE act, LDHA inh, mIDH1 inhibitor, Nrf2 inh, A549 viability)
Cc1cc(N2C(=O)C(O)=C(C(=O)c3ccco3)C2c2ccc([N+](=O)[O-])cc2)no1 (stereo not drawn)	12-LOX inh 44.7µM
Cn1nc(-c2ccc(C(=O)Nc3ccc(F)cc3)cc2)c2ccccc2c1=O	12-LOX inh inconclusive, Nrf2 inh 18.4µM
COc1ccc(-c2sc3ccc(N4CCOCC4)cc3c2C#CCO)cc1	12-LOX inh 20µM, Nrf2 inh 16µM
O=C(NCCc1ccc(Cl)cc1)c1ccccn1	12-LOX inh 31.6µM (no result: Nrf2 ARE act, mIDH1 inhibitor, Nrf2 inh, A549 viability)
CCCC(=O)NC(c1ccc(Cl)cc1Cl)c1ccc2cccnc2c1O (stereo not drawn)	Nrf2 inh 23µM
COc1ccc(-c2nc(NC(=O)C3CC(=O)N(Cc4ccco4)C3)sc2C)cc1 (stereo not drawn)	12-LOX inh inconclusive, Nrf2 inh 23µM, A549 viability inconclusive
Cc1cccc(Cn2c(O)c(N=NC(=S)Nc3ccccc3F)c3ccccc32)c1	Nrf2 inh 5.8µM, A549 viability inconclusive
Cn1c(CN2CCN(c3ccccc3NC(=O)c3ccccc3)CC2)nc2ccccc21	none (no result: Nrf2 ARE act, mIDH1 inhibitor, Nrf2 inh, A549 viability)
CC(C)CN1CCN(c2nc3c(c(=O)[nH]c(=O)n3C)n2Cc2ccc(Cl)c(Cl)c2)CC1	none (no result: Nrf2 ARE act, mIDH1 inhibitor, Nrf2 inh, A549 viability)
CCN(C(=O)CSc1cc(C)c2ccc(OC)cc2n1)C1CCS(=O)(=O)C1 (stereo not drawn)	none
COC(=O)c1ccc2nc(-c3cccc(Cl)c3)c(Cc3cccc(Cl)c3)n2c1	12-LOX inh inconclusive (no result: mIDH1 inhibitor, Nrf2 inh, A549 viability)
CC1=CC(=O)C(C(=O)/C=C/c2cccs2)C(=O)O1 (stereo not drawn)	12-LOX inh inconclusive (no result: Nrf2 ARE act, mIDH1 inhibitor, Nrf2 inh, A549 viability)
C/C(=N\NC(=O)c1csc(C)c1C)c1ccco1	Nrf2 inh inconclusive
Cc1nc(SC(C)C(=O)Nc2ccccc2C)cc(-c2ccccc2)n1 (stereo not drawn)	none
O=C(Nc1nnc(-c2ccco2)o1)c1ccc(Cl)cc1	12-LOX inh 25.1µM, Nrf2 inh inconclusive
Cn1c(C=C(C#N)C#N)ccc1-c1ccc(Br)cc1	none (no result: Nrf2 ARE act, mIDH1 inhibitor, Nrf2 inh, A549 viability)
CCOc1ccc(Nc2nc(C)c(NC(=O)c3ccc(C)cc3)c(Nc3ccc(OCC)cc3)n2)cc1	12-LOX inh 22.4µM
COCCn1c(-n2nc(C)cc2C)nc2c1c(=O)n(C)c(=O)n2C	none (no result: Nrf2 ARE act, mIDH1 inhibitor, Nrf2 inh, A549 viability)
Clc1ccc2c(Cl)cc[n+](CCC3CCCCC3)c2c1	LDHA inh -36.1 (no result: Nrf2 ARE act, 12-LOX inh, mIDH1 inhibitor, Nrf2 inh, A549 viability)
CSc1ccc(NC(=O)c2ccc3c(c2)OCC(=O)N3)cc1	none (no result: Nrf2 ARE act, mIDH1 inhibitor, Nrf2 inh, A549 viability)
COC(=O)c1cccc(NC(=O)NC(=O)c2ccc(Cl)cc2)c1	Nrf2 inh 10.3µM
O=C(c1ccccc1)N(C(=O)c1ccccc1)c1ncnc2c1C(c1ccccc1)c1c(ccc3ccccc13)O2 (stereo not drawn)	Nrf2 inh 2.91µM!, A549 viability inconclusive (no result: mIDH1 inhibitor)
O=C(Nc1ccc(F)cc1)c1ccc(CN2CCc3ccccc3C2)cc1	Nrf2 inh 5.8µM
